# Reference: PMC11062922 (Nature Chemical Biology, 2023)
# Where two headings read alike, the source gives them in different places.
# Legend:
# NTRK1 = conditions: read-out: apparent Kd, n = 1
# NUAK2 = conditions: read-out: apparent Kd, n = 1
# [1] = compound concentrations:100 nM and 1000 nM (sheet 'Lestaurtinib' of Supplementary Table 1),run:Lestaurtinib_02765_R2,Plate:MR026
# [2] = compound concentrations:100 nM and 1000 nM (sheet 'Lestaurtinib' of Supplementary Table 1),run:Lestaurtinib_02766_R2,Plate:MR027
# [3] = compound concentrations:100 nM and 1000 nM (sheet 'Lestaurtinib' of Supplementary Table 1),run:Lestaurtinib_02768_R1,Plate:MR028
# [4] = compound concentrations:100 nM and 1000 nM (sheet 'Lestaurtinib' of Supplementary Table 1),run:Lestaurtinib_02768_R2,Plate:MR028
# [5] = compound concentrations:100 nM and 1000 nM (sheet 'Lestaurtinib' of Supplementary Table 1),run:Lestaurtinib_02795_R1,Plate:MR022
# [6] = compound concentrations:100 nM and 1000 nM (sheet 'Lestaurtinib' of Supplementary Table 1),run:Lestaurtinib_02795_R2,Plate:MR022
# [7] = compound concentrations:100 nM and 1000 nM (sheet 'Lestaurtinib' of Supplementary Table 1),run:Lestaurtinib_02802_R3,Plate:MR029
# [8] = compound concentrations:100 nM and 1000 nM (sheet 'Lestaurtinib' of Supplementary Table 1),run:Lestaurtinib_02896_R2,Plate:MR030
substance,measurement,setting,value
Lestaurtinib,potency estimated from few doses,"NTRK1; compound concentrations:100 nM and 1000 nM (sheet 'Lestaurtinib' of Supplementary Table 1),run:Lestaurtinib_02748_R2,Plate:MR024",951 nM
same,potency estimated from few doses,"NTRK1; compound concentrations:100 nM and 1000 nM (sheet 'Lestaurtinib' of Supplementary Table 1),run:Lestaurtinib_02752_R1,Plate:MR025",2130 nM
same,potency estimated from few doses,NTRK1; [1],528 nM
same,potency estimated from few doses,NTRK1; [2],1650 nM
same,potency estimated from few doses,"NTRK1; compound concentrations:100 nM and 1000 nM (sheet 'Lestaurtinib' of Supplementary Table 1),run:Lestaurtinib_02766_R3,Plate:MR027",1440 nM
same,potency estimated from few doses,NTRK1; [3],628 nM
same,potency estimated from few doses,NTRK1; [4],897 nM
same,potency estimated from few doses,NTRK1; [5],852 nM
same,potency estimated from few doses,NTRK1; [6],1240 nM
same,potency estimated from few doses,"NTRK1; compound concentrations:100 nM and 1000 nM (sheet 'Lestaurtinib' of Supplementary Table 1),run:Lestaurtinib_02802_R1,Plate:MR029",896 nM
same,potency estimated from few doses,NTRK1; [7],943 nM
same,potency estimated from few doses,NTRK1; [8],935 nM
same,potency estimated from few doses,"NTRK1; compound concentrations:100 nM and 1000 nM (sheet 'Lestaurtinib' of Supplementary Table 1),run:Lestaurtinib_03172_R1,Plate:MR031",1440 nM
same,potency estimated from few doses,"NTRK1; compound concentrations:100 nM and 1000 nM (sheet 'Lestaurtinib' of Supplementary Table 1),run:Lestaurtinib_03172_R2,Plate:MR031",662 nM
same,potency estimated from few doses,"NTRK1; compound concentrations:100 nM and 1000 nM (sheet 'Lestaurtinib' of Supplementary Table 1),run:Lestaurtinib_03260_R1,Plate:MR033",898 nM
same,potency estimated from few doses,"NTRK1; compound concentrations:100 nM and 1000 nM (sheet 'Lestaurtinib' of Supplementary Table 1),run:Lestaurtinib_03260_R2,Plate:MR033",635 nM
same,potency estimated from few doses,"NUAK2; compound concentrations:100 nM and 1000 nM (sheet 'Lestaurtinib' of Supplementary Table 1),run:Lestaurtinib_02339_R1,Plate:MR001",489 nM
same,potency estimated from few doses,"NUAK2; compound concentrations:100 nM and 1000 nM (sheet 'Lestaurtinib' of Supplementary Table 1),run:Lestaurtinib_02339_R2,Plate:MR001",23.7 nM
same,potency estimated from few doses,"NUAK2; compound concentrations:100 nM and 1000 nM (sheet 'Lestaurtinib' of Supplementary Table 1),run:Lestaurtinib_02339_R3,Plate:MR001",373 nM
same,potency estimated from few doses,"NUAK2; compound concentrations:100 nM and 1000 nM (sheet 'Lestaurtinib' of Supplementary Table 1),run:Lestaurtinib_02364_R3,Plate:MR002",260 nM
same,potency estimated from few doses,"NUAK2; compound concentrations:100 nM and 1000 nM (sheet 'Lestaurtinib' of Supplementary Table 1),run:Lestaurtinib_02367_R1,Plate:MR003",873 nM
same,potency estimated from few doses,"NUAK2; compound concentrations:100 nM and 1000 nM (sheet 'Lestaurtinib' of Supplementary Table 1),run:Lestaurtinib_02367_R2,Plate:MR003",382 nM
same,potency estimated from few doses,"NUAK2; compound concentrations:100 nM and 1000 nM (sheet 'Lestaurtinib' of Supplementary Table 1),run:Lestaurtinib_02381_R1,Plate:MR004",394 nM
same,potency estimated from few doses,"NUAK2; compound concentrations:100 nM and 1000 nM (sheet 'Lestaurtinib' of Supplementary Table 1),run:Lestaurtinib_02381_R2,Plate:MR004",113 nM
same,potency estimated from few doses,"NUAK2; compound concentrations:100 nM and 1000 nM (sheet 'Lestaurtinib' of Supplementary Table 1),run:Lestaurtinib_02407_R2,Plate:MR005",70.6 nM
same,potency estimated from few doses,"NUAK2; compound concentrations:100 nM and 1000 nM (sheet 'Lestaurtinib' of Supplementary Table 1),run:Lestaurtinib_02422_R1,Plate:MR006",77.8 nM
same,potency estimated from few doses,"NUAK2; compound concentrations:100 nM and 1000 nM (sheet 'Lestaurtinib' of Supplementary Table 1),run:Lestaurtinib_02422_R2,Plate:MR006",44.9 nM
same,potency estimated from few doses,"NUAK2; compound concentrations:100 nM and 1000 nM (sheet 'Lestaurtinib' of Supplementary Table 1),run:Lestaurtinib_02437_R1,Plate:MR007",140 nM
same,potency estimated from few doses,"NUAK2; compound concentrations:100 nM and 1000 nM (sheet 'Lestaurtinib' of Supplementary Table 1),run:Lestaurtinib_02438_R1,Plate:MR008",22.1 nM
same,potency estimated from few doses,"NUAK2; compound concentrations:100 nM and 1000 nM (sheet 'Lestaurtinib' of Supplementary Table 1),run:Lestaurtinib_02443_R1,Plate:MR009",70 nM
same,potency estimated from few doses,"NUAK2; compound concentrations:100 nM and 1000 nM (sheet 'Lestaurtinib' of Supplementary Table 1),run:Lestaurtinib_02443_R2,Plate:MR009",75.5 nM
same,potency estimated from few doses,"NUAK2; compound concentrations:100 nM and 1000 nM (sheet 'Lestaurtinib' of Supplementary Table 1),run:Lestaurtinib_02443_R3,Plate:MR009",696 nM
same,potency estimated from few doses,"NUAK2; compound concentrations:100 nM and 1000 nM (sheet 'Lestaurtinib' of Supplementary Table 1),run:Lestaurtinib_02473_R2,Plate:MR010",100 nM
same,potency estimated from few doses,"NUAK2; compound concentrations:100 nM and 1000 nM (sheet 'Lestaurtinib' of Supplementary Table 1),run:Lestaurtinib_02473_R3,Plate:MR010",53.1 nM
same,potency estimated from few doses,"NUAK2; compound concentrations:100 nM and 1000 nM (sheet 'Lestaurtinib' of Supplementary Table 1),run:Lestaurtinib_02482_R1,Plate:MR011",165 nM
same,potency estimated from few doses,"NUAK2; compound concentrations:100 nM and 1000 nM (sheet 'Lestaurtinib' of Supplementary Table 1),run:Lestaurtinib_02482_R2,Plate:MR011",98 nM
same,potency estimated from few doses,"NUAK2; compound concentrations:100 nM and 1000 nM (sheet 'Lestaurtinib' of Supplementary Table 1),run:Lestaurtinib_02482_R3,Plate:MR011",133 nM
same,potency estimated from few doses,"NUAK2; compound concentrations:100 nM and 1000 nM (sheet 'Lestaurtinib' of Supplementary Table 1),run:Lestaurtinib_02487_R1,Plate:MR012",87.5 nM
same,potency estimated from few doses,"NUAK2; compound concentrations:100 nM and 1000 nM (sheet 'Lestaurtinib' of Supplementary Table 1),run:Lestaurtinib_02487_R2,Plate:MR012",208 nM
same,potency estimated from few doses,"NUAK2; compound concentrations:100 nM and 1000 nM (sheet 'Lestaurtinib' of Supplementary Table 1),run:Lestaurtinib_02487_R3,Plate:MR012",85.6 nM
same,potency estimated from few doses,"NUAK2; compound concentrations:100 nM and 1000 nM (sheet 'Lestaurtinib' of Supplementary Table 1),run:Lestaurtinib_02496_R1,Plate:MR013",931 nM
same,potency estimated from few doses,"NUAK2; compound concentrations:100 nM and 1000 nM (sheet 'Lestaurtinib' of Supplementary Table 1),run:Lestaurtinib_02496_R3,Plate:MR013",50.7 nM
same,potency estimated from few doses,"NUAK2; compound concentrations:100 nM and 1000 nM (sheet 'Lestaurtinib' of Supplementary Table 1),run:Lestaurtinib_02566_R3,Plate:MR014",517 nM
same,potency estimated from few doses,"NUAK2; compound concentrations:100 nM and 1000 nM (sheet 'Lestaurtinib' of Supplementary Table 1),run:Lestaurtinib_02572_R1,Plate:MR015",368 nM
same,potency estimated from few doses,"NUAK2; compound concentrations:100 nM and 1000 nM (sheet 'Lestaurtinib' of Supplementary Table 1),run:Lestaurtinib_02572_R2,Plate:MR015",96.7 nM
same,potency estimated from few doses,"NUAK2; compound concentrations:100 nM and 1000 nM (sheet 'Lestaurtinib' of Supplementary Table 1),run:Lestaurtinib_02584_R1,Plate:MR017",207 nM
same,potency estimated from few doses,"NUAK2; compound concentrations:100 nM and 1000 nM (sheet 'Lestaurtinib' of Supplementary Table 1),run:Lestaurtinib_02584_R3,Plate:MR017",259 nM
same,potency estimated from few doses,"NUAK2; compound concentrations:100 nM and 1000 nM (sheet 'Lestaurtinib' of Supplementary Table 1),run:Lestaurtinib_02601_R3,Plate:MR018",396 nM
same,potency estimated from few doses,"NUAK2; compound concentrations:100 nM and 1000 nM (sheet 'Lestaurtinib' of Supplementary Table 1),run:Lestaurtinib_02606_R1,Plate:MR019",140 nM
same,potency estimated from few doses,"NUAK2; compound concentrations:100 nM and 1000 nM (sheet 'Lestaurtinib' of Supplementary Table 1),run:Lestaurtinib_02606_R2,Plate:MR019",121 nM
same,potency estimated from few doses,"NUAK2; compound concentrations:100 nM and 1000 nM (sheet 'Lestaurtinib' of Supplementary Table 1),run:Lestaurtinib_02606_R3,Plate:MR019",154 nM
same,potency estimated from few doses,"NUAK2; compound concentrations:100 nM and 1000 nM (sheet 'Lestaurtinib' of Supplementary Table 1),run:Lestaurtinib_02624_R1,Plate:MR020",92.2 nM
same,potency estimated from few doses,"NUAK2; compound concentrations:100 nM and 1000 nM (sheet 'Lestaurtinib' of Supplementary Table 1),run:Lestaurtinib_02624_R2,Plate:MR020",93.3 nM
same,potency estimated from few doses,"NUAK2; compound concentrations:100 nM and 1000 nM (sheet 'Lestaurtinib' of Supplementary Table 1),run:Lestaurtinib_02624_R3,Plate:MR020",72.9 nM
same,potency estimated from few doses,"NUAK2; compound concentrations:100 nM and 1000 nM (sheet 'Lestaurtinib' of Supplementary Table 1),run:Lestaurtinib_02741_R1,Plate:MR023",140 nM
same,potency estimated from few doses,"NUAK2; compound concentrations:100 nM and 1000 nM (sheet 'Lestaurtinib' of Supplementary Table 1),run:Lestaurtinib_02741_R2,Plate:MR023",124 nM
same,potency estimated from few doses,"NUAK2; compound concentrations:100 nM and 1000 nM (sheet 'Lestaurtinib' of Supplementary Table 1),run:Lestaurtinib_02741_R3,Plate:MR023",115 nM
same,potency estimated from few doses,"NUAK2; compound concentrations:100 nM and 1000 nM (sheet 'Lestaurtinib' of Supplementary Table 1),run:Lestaurtinib_02748_R3,Plate:MR024",59.8 nM
same,potency estimated from few doses,"NUAK2; compound concentrations:100 nM and 1000 nM (sheet 'Lestaurtinib' of Supplementary Table 1),run:Lestaurtinib_02752_R2,Plate:MR025",68.5 nM
same,potency estimated from few doses,"NUAK2; compound concentrations:100 nM and 1000 nM (sheet 'Lestaurtinib' of Supplementary Table 1),run:Lestaurtinib_02765_R1,Plate:MR026",298 nM
same,potency estimated from few doses,NUAK2; [1],316 nM
same,potency estimated from few doses,"NUAK2; compound concentrations:100 nM and 1000 nM (sheet 'Lestaurtinib' of Supplementary Table 1),run:Lestaurtinib_02765_R3,Plate:MR026",88.4 nM
same,potency estimated from few doses,NUAK2; [2],58.5 nM
same,potency estimated from few doses,NUAK2; [3],89.9 nM
same,potency estimated from few doses,NUAK2; [4],66.1 nM
same,potency estimated from few doses,"NUAK2; compound concentrations:100 nM and 1000 nM (sheet 'Lestaurtinib' of Supplementary Table 1),run:Lestaurtinib_02768_R3,Plate:MR028",146 nM
same,potency estimated from few doses,NUAK2; [5],93.4 nM
same,potency estimated from few doses,NUAK2; [6],95.4 nM
same,potency estimated from few doses,"NUAK2; compound concentrations:100 nM and 1000 nM (sheet 'Lestaurtinib' of Supplementary Table 1),run:Lestaurtinib_02795_R3,Plate:MR022",154 nM
same,potency estimated from few doses,"NUAK2; compound concentrations:100 nM and 1000 nM (sheet 'Lestaurtinib' of Supplementary Table 1),run:Lestaurtinib_02802_R2,Plate:MR029",79.5 nM
same,potency estimated from few doses,NUAK2; [7],69.5 nM
same,potency estimated from few doses,"NUAK2; compound concentrations:100 nM and 1000 nM (sheet 'Lestaurtinib' of Supplementary Table 1),run:Lestaurtinib_02896_R1,Plate:MR030",90.1 nM
same,potency estimated from few doses,NUAK2; [8],130 nM
